The full list was thinned out, with hits kept by preference.
ClpP mod = qHTS Assay for Activators of ClpP; purified B. subtilis ClpP, FRET peptide cleavage, 20 min; Potency, µM (doses to about 57.5 µM), inactives show top-dose activity change, negative = active; 340,000 compounds, 1.9% hits; active = well fitted falling curve with a large enough effect; inconclusive = small, poorly fitted or top-dose-only effect; inactive = no such curve, though single readings can be large or run the other way; note: potency is the fitted concentration of half-maximal effect; the source files actives as falling curves though it sought activators and does not explain the sign; nearly all actives have a fitted effect of over 65% in size
Target sequence (P80244 whole entry, looked up): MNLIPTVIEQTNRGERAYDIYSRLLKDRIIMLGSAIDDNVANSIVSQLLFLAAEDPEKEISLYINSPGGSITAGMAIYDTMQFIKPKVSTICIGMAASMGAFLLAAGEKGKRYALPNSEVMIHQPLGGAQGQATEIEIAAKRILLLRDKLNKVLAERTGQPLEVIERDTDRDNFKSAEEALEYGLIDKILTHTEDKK
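Buffer: 100 mM Tris/HCl pH8, 100 mM KCl, 0.05% low protease BSA, 2.5% glycerol, 0.01% Tween-20. ClpP 10 microg/mL final; 20 min RT; delta FRET normalized to ADEP and DMSO controls.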
Glioma ERSR ind = inducers of ER stress response in human glioma cells; U87-MG GRP78 promoter luciferase reporter, 16 h; Potency, µM, without a hit: at the highest dose activation, actives largely listed as activators; AID 602332; 420,000 compounds, 0.02% hits; note: potency is the fitted concentration of half-maximal effect; series mostly up to about 76 µM; % of control where 0% means no effect; nearly all actives have a fitted effect of over 35% in size
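Stably transfected U87-MG glioma cells carrying a GRP78-based luciferase sensor; 16 h compound incubation. Luminescence end-point read 10 min after Bright-Glo addition at room temperature.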
N370S GC mod = inhibitors or activators of N370S glucocerebrosidase for Gaucher disease | P04062 | N370S GC spleen homogenate, 4MU-glucoside fluorescence | Potency, µM (titrated, usually from 59.4 µM), inactives show top-dose activity change, negative = inhibition, usual class: inhibitors | 330,000 compounds, 0.092% hits;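 note: potency is the fitted concentration of half-maximal effect; 0% = full enzyme activity and -100% = no enzyme basal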
CBFb-RUNX1 inh = inhibitors of human CBF-beta and RUNX1 interaction; Q01196+Q13951; AlphaScreen CBFb-His/RUNX1-biotin binding, biochemical; Potency, µM (series often up to 59.8 µM), for the others: top-dose activity, negative = inhibition, most hits filed as inhibitors; 230,000 tested, under 10 active; note: % of control where 0% means no effect
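Compounds were screened at multiple concentrations against a preformed CBF-beta(His)/RUNX1(biotin) complex (30 nM of each) for 15 min at room temperature, followed by 90 min with nickel and streptavidin beads and AlphaScreen reading.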
Integrin act MD = activators of alpha7 integrin expression for muscular dystrophy. Potency, µM (titrated, usually from 38.3 µM), without a hit: at the top dose activation, actives largely listed as activators. alpha7betagal myoblasts, beta-gal FDG fluorescence, 48 h. 350,000 compounds, 0.064% hits;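 note: potency is the fitted concentration of half-maximal effect; 100% = response of the positive control SU9516; nearly all actives have a fitted effect of over 60% in size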
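Alpha7betagal+/- myoblasts (passage 13) were plated 16-24 hr, then exposed to compounds (1:260 dilution of DMSO stock) for 48 hours at 37C. After MPER lysis, β-galactosidase reporter activity was read as FDG fluorescence (ex 480/em 540) after 30 minutes.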
Apoferritin bind = binds horse apoferritin like a general anesthetic. apoferritin/1-aminoanthracene competitive binding, fluorescence. 350,000 compounds, 0.074% hits. AID 485281. Potency, µM (titrated, usually from 77.5 µM), for the others: top-dose activity change, negative = displacement, usual class: inhibitors; note: potency is the fitted concentration of half-maximal effect; % is set by controls: 0 for no effect and ±100 for the full control effect; nearly all actives have a fitted effect of over 20% in size
Target sequence (P02791 2-175 limits assumed): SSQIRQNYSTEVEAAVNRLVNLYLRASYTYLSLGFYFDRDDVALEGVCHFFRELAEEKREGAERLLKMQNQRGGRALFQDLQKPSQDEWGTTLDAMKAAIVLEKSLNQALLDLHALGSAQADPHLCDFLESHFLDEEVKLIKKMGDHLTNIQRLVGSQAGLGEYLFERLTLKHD
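Read-out: endpoint 1-AMA fluorescence, excitation 380 nm and emission 535 nm, after compounds sit 10 min at room temperature with 10 uM horse-spleen apoferritin in 50% saturated 1-AMA/PBS. Values come from four-parameter Hill fits.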
Numbers without * were called inactive. Unless noted, calls come from the whole dose curve; as a rule, active = well fitted curve in the direction sought with a large enough effect; inconclusive = small, poorly fitted or top-dose-only effect, or another doubt; inactive = no such curve, though single readings can be large; an effect the other way counts as inactive or inconclusive.

Screening O=c1[nH]c(NNC(=S)NCc2ccccc2)nc2c1C1(CCCCC1)Cc1ccccc1-2 returned ClpP mod 15.8µM*, Glioma ERSR ind 3.1%, N370S GC mod 25.6%, CBFb-RUNX1 inh -7.4%, Integrin act MD 16.9% and Apoferritin bind 2.1%.
Cc1ccc(C(=O)NNC(=O)Cn2ccc(C(F)(F)F)n2)o1 was read as ClpP mod 25.1µM*, Glioma ERSR ind -2.6%, N370S GC mod -7.1% and Integrin act MD -13.3%.
For Cc1nn(-c2ccccc2)c(N2CCCC2)c1/C=N/NC(=S)Nc1cc(C(F)(F)F)ccc1Cl the results were ClpP mod 28.2µM*, Glioma ERSR ind 1.2%, N370S GC mod 23.7%, CBFb-RUNX1 inh -3.4%, Integrin act MD 8.6% and Apoferritin bind -10.7%.
For CCCC(=O)N1CC(=O)Nc2ccc(C)cc2C1c1ccccc1 (stereo not drawn) the results were ClpP mod 17.8µM*, Glioma ERSR ind -3.9%, N370S GC mod -2.5%, Integrin act MD -7.0% and Apoferritin bind -16.3%.
Screening COc1ccc(-c2nn(-c3ccccc3)cc2C2CC(c3cccs3)=NN2C(=O)CCC(=O)O)cc1 (stereo not drawn) returned ClpP mod 3.6%, Glioma ERSR ind 0.5%, N370S GC mod -2.5%, CBFb-RUNX1 inh 4.5%, Integrin act MD 8.0% and Apoferritin bind -4.8%.
`Cc1cc(NC(=O)CCC(=O)N(Cc2cccnc2)C(C(=O)NC(C)(C)C)c2ccccc2Cl)no1` (stereo not drawn) gave ClpP mod 0.4%, Glioma ERSR ind -4.6%, N370S GC mod 6.2%, Integrin act MD 3.98µM* and Apoferritin bind -14.0%.
COC(=O)C(C)Oc1cc(OC(C)C(=O)OC)c2c(-c3ccccc3)cc(=O)oc2c1 (stereo not drawn) was read as ClpP mod 2.7%, Glioma ERSR ind 31.6µM*, N370S GC mod 0.6%, Integrin act MD 0.0% and Apoferritin bind -9.2%.
For CN(C)c1ccc(/C=N\Nc2ccc([N+](=O)[O-])cc2[N+](=O)[O-])cc1Br the results were ClpP mod -0.3% and Glioma ERSR ind -3.7%.
O=C(NCc1ccco1)c1ccccc1NS(=O)(=O)c1ccc2c(c1)OCCO2 was read as ClpP mod 31.6µM*, Glioma ERSR ind 5.6%, N370S GC mod 20.0%, CBFb-RUNX1 inh -8.7%, Integrin act MD -6.4% and Apoferritin bind -14.2%.
CCN(CC)S(=O)(=O)c1ccc(NC(=O)CCc2c(C)nc3cc(-c4ccc(Cl)cc4)nn3c2C)cc1 was read as ClpP mod 15.8µM*, Glioma ERSR ind -8.8% and Apoferritin bind -6.2%.
Screening CCN(CC(=O)N1CCOCC1)S(=O)(=O)c1cc(Cl)ccc1Cl returned ClpP mod 31.6µM*, Glioma ERSR ind -4.9%, N370S GC mod -1.4%, Integrin act MD 36.7% and Apoferritin bind -4.9%.
Cc1cc2cc(CN(CCCN3CCOCC3)C(=O)NC3CCCCC3)c(=O)[nH]c2cc1C was read as ClpP mod inconclusive, Glioma ERSR ind 2.0%, N370S GC mod inconclusive, CBFb-RUNX1 inh 0.5%, Integrin act MD -19.8% and Apoferritin bind -2.8%.
Screening COc1ccccc1CCC(=O)O returned ClpP mod -4.0% and Glioma ERSR ind -5.1%.
Screening CCC1C(=O)NCCN1Cc1ccc2c(c1)CN(Cc1ccc(OC)cc1OC)CCO2 (stereo not drawn) returned Glioma ERSR ind -4.5%.
O=C(Nc1ccc2nc(SCC(=O)N3CCc4ccccc43)sc2c1)c1cccc(Cl)c1 was read as ClpP mod inconclusive, Glioma ERSR ind -1.7% and Apoferritin bind 0.3%.
Oc1cc(-c2nc3ccccc3s2)cc2c1OCCN(Cc1cccn1-c1ncccn1)C2 was read as Glioma ERSR ind -3.0%.
Cc1[nH]n2c(=O)c3c(nc2c1-c1ccccc1)CCC3 was read as ClpP mod 31.6µM*, Glioma ERSR ind -3.6%, N370S GC mod -4.0%, CBFb-RUNX1 inh 12.0%, Integrin act MD 11.8% and Apoferritin bind -0.6%.
Screening CCCCOc1ccc(NC(=O)C(=O)NCCCn2ccnc2)cc1 returned ClpP mod 2.2%, Glioma ERSR ind -0.9%, N370S GC mod -0.1%, CBFb-RUNX1 inh 1.8%, Integrin act MD 7.4% and Apoferritin bind inconclusive.
